This is an account of results in PubChem BioAssay (NCI).

The panel holds about 83,000 compounds, 20% with a hit somewhere; the sample as a whole holds those more often.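 48-hour exposure, single concentration, 96-well plates; percent growth endpoint where 0 means no net growth. Active: below 10.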 Values without a mark were called inactive. Active and inactive are the calls of the source.

Some test systems named below: SK-MEL-2 melanoma; EKVX NSCLC; SN12C renal; UO-31 renal; TK-10 renal; ACHN renal; CAKI-1 renal; A498 renal; CCRF-CEM leukemia; MOLT-4 leukemia; SR leukemia; RPMI-8226 leukemia; OVCAR-8 ovarian; OVCAR-5 ovarian; OVCAR-4 ovarian; SK-OV-3 ovarian; IGROV1 ovarian; OVCAR-3 ovarian; HS 578T breast; NCI/ADR-RES ovarian.
What all share (test): NCI-60 one-dose screen, 48 h (100 = growth as untreated, 0 = no growth, -100 = all killed)
Conditions in all cases: 10 µM unless noted

Regarding `COc1cc(CNC(=O)C[C@H](C)CCC=C(C)C)ccc1OCc1cn(-c2ccc(Cl)c(Cl)c2)nn1`, the growth with SK-MEL-2 melanoma is 93.7%; with EKVX NSCLC it was 77.2%; in the test with SN12C renal, 38.2%; in the test on UO-31 renal it was 60.8%; in the test with TK-10 renal, 90.7%; in the test on ACHN renal, 71.5%. For the same compound, the growth in the test on CAKI-1 renal was 64%; with A498 renal, 79.9%; in the test on CCRF-CEM leukemia, 84.5%; in the test with MOLT-4 leukemia it was 68.7%; with SR leukemia it was 27.1%; with RPMI-8226 leukemia, 77.6%. Besides, the growth with OVCAR-8 ovarian was 46.3%; in the test with OVCAR-5 ovarian it was 86.4%; in the test on OVCAR-4 ovarian it was 53.4%; with SK-OV-3 ovarian, 99%; in the test with IGROV1 ovarian, 83.1%; with OVCAR-3 ovarian, 60.1%. For the same compound, the growth with HS 578T breast is 57%; in the test on NCI/ADR-RES ovarian, 36.5%.

For `Cc1ccc(C(=O)Nc2cc(-n3cnc(F)c3)cc(C(F)(F)F)c2)cc1C#Cc1cnc2cccnn12`, the growth was 40.7% in the test with SK-MEL-2 melanoma; 74.2% in the test with EKVX NSCLC; 45.6% with SN12C renal; 39.9% in the test with UO-31 renal; 83.2% in the test with TK-10 renal; 59.4% in the test with ACHN renal. Moreover, the growth was 63.1% with CAKI-1 renal; 103% in the test on A498 renal; 29% with CCRF-CEM leukemia; 44.7% in the test with MOLT-4 leukemia; 18.6% in the test on SR leukemia; 33.1% in the test on RPMI-8226 leukemia. Further, the growth was 66.8% in the test with OVCAR-8 ovarian; 68.3% with OVCAR-5 ovarian; 77.4% with OVCAR-4 ovarian; 114% in the test on SK-OV-3 ovarian; 71.5% in the test on IGROV1 ovarian; 119% with OVCAR-3 ovarian. The growth was 35.8% with HS 578T breast and 57.2% in the test on NCI/ADR-RES ovarian.

As to `Cc1nn(-c2ccccc2)c2nc(C)n(CC(=O)N/N=C/c3cccc([N+](=O)[O-])c3)c(=O)c12`, the growth was 101% in the test on SK-MEL-2 melanoma; 76.8% in the test on EKVX NSCLC; 89.1% in the test with SN12C renal; 69.7% in the test with UO-31 renal; 103% in the test with TK-10 renal; 104% in the test with ACHN renal. Also, the growth with CAKI-1 renal was 88%; with A498 renal, 95.8%; in the test on CCRF-CEM leukemia it was 85.1%; in the test with MOLT-4 leukemia, 88%; in the test on SR leukemia, 85.8%; with RPMI-8226 leukemia it was 85.3%. The growth with OVCAR-8 ovarian is 98.5%; in the test on OVCAR-5 ovarian, 109%; with OVCAR-4 ovarian, 91.2%; in the test on SK-OV-3 ovarian, 92.8%; in the test with IGROV1 ovarian, 91.8%; in the test with OVCAR-3 ovarian it was 106%. Besides, the growth with HS 578T breast is 92.7%; in the test on NCI/ADR-RES ovarian it was 97%.

Turning to `O=C(CSc1nc2sc3c(c2c(=O)n1-c1ccc(Cl)cc1)CCCC3)N/N=C/C=C/c1ccccc1`, the growth in the test on SK-MEL-2 melanoma was -29.3% (active); in the test on EKVX NSCLC it was 39.7%; in the test on SN12C renal, 15.4%; in the test with UO-31 renal, 85.1%; in the test on TK-10 renal, -19% (active); in the test on ACHN renal it was 25.3%. In addition, the growth was 38.5% in the test on CAKI-1 renal; -40.8% (active) with A498 renal; -33.7% (active) in the test on CCRF-CEM leukemia; -24.4% (active) in the test with MOLT-4 leukemia; -23.2% (active) in the test with SR leukemia; -0.68% (active) in the test with RPMI-8226 leukemia. For the same compound, the growth with OVCAR-8 ovarian was -51.3% (active); in the test with OVCAR-5 ovarian, -38.9% (active); in the test with OVCAR-4 ovarian, -31% (active); in the test on SK-OV-3 ovarian, -11.2% (active); with IGROV1 ovarian, -5.52% (active); in the test on OVCAR-3 ovarian, 78.3%. The growth in the test with HS 578T breast was -16.9% (active); in the test with NCI/ADR-RES ovarian, -10.7% (active).

Take `C[C@H](NC(=O)c1ccc2c(-c3ccc(C(F)(F)F)cc3)cccc2c1)c1ccccn1`: the growth was 67.2% with SK-MEL-2 melanoma; 22.8% in the test on EKVX NSCLC; 42% in the test with SN12C renal; 13.6% in the test with UO-31 renal; 42.6% in the test on TK-10 renal; 41.1% in the test with ACHN renal. Moreover, the growth in the test with CAKI-1 renal is 38.8%; in the test with A498 renal, 72.5%; in the test on CCRF-CEM leukemia, 38.6%; in the test on MOLT-4 leukemia, 19.4%; with SR leukemia, 33.3%; with RPMI-8226 leukemia, 21.4%. Also, the growth is 44.7% with OVCAR-8 ovarian; 75.2% in the test on OVCAR-5 ovarian; 42% in the test with OVCAR-4 ovarian; 64% with SK-OV-3 ovarian; 55.8% with IGROV1 ovarian; 45.6% in the test with OVCAR-3 ovarian. The figures for the growth in the test with HS 578T breast and in the test with NCI/ADR-RES ovarian were 53.2% and 32.5%, respectively.

Regarding `CN1CCN(C(=O)CCN(C(=O)Oc2cc3c(c4ccccc24)[C@H](CCl)CN3C(=O)c2cc3cc(OCCCN4CCC4)ccc3[nH]2)[C@H]2CCSSC2)CC1`, the growth with SK-MEL-2 melanoma was -83% (active); in the test with EKVX NSCLC, -89.3% (active); with SN12C renal, 0.64% (active); with UO-31 renal, -37.7% (active); in the test with TK-10 renal it was -25.7% (active); in the test on ACHN renal it was -30.5% (active). Moreover, the growth in the test with CAKI-1 renal is -58.3% (active); in the test with A498 renal it was -40.9% (active); in the test with CCRF-CEM leukemia it was -35.6% (active); in the test with MOLT-4 leukemia it was -35.3% (active); in the test with SR leukemia, -17.2% (active); with RPMI-8226 leukemia it was -39.8% (active). In addition, the growth was -64.4% (active) with OVCAR-8 ovarian; -88.8% (active) in the test on OVCAR-5 ovarian; -30.2% (active) with OVCAR-4 ovarian; -12.4% (active) with SK-OV-3 ovarian; -51.5% (active) in the test with IGROV1 ovarian; -71.7% (active) in the test on OVCAR-3 ovarian. In addition, the growth in the test on HS 578T breast was -9.25% (active); with NCI/ADR-RES ovarian it was -46.7% (active).

With `CN1CCN(C(=O)Oc2cc3c(c4ccccc24)[C@H](CCl)CN3C(=O)c2cc3cc(OCCCN4CCC4)ccc3[nH]2)[C@H]2CSSC[C@H]21`, the growth was -92.7% (active) with SK-MEL-2 melanoma; -38.3% (active) with EKVX NSCLC; -7.03% (active) with SN12C renal; -11.4% (active) in the test with UO-31 renal; 4.65% (active) in the test on TK-10 renal; -11.6% (active) with ACHN renal. The growth is 6.04% (active) in the test on CAKI-1 renal; -17.6% (active) in the test on A498 renal; -25.8% (active) in the test with CCRF-CEM leukemia; -11.6% (active) in the test on MOLT-4 leukemia; -21.2% (active) in the test on SR leukemia; -31.2% (active) in the test on RPMI-8226 leukemia. The growth with OVCAR-8 ovarian was -13.1% (active); in the test with OVCAR-5 ovarian, -19.6% (active); in the test on OVCAR-4 ovarian it was -1.62% (active); in the test on SK-OV-3 ovarian, -16.5% (active); in the test on IGROV1 ovarian, 4.39% (active); in the test with OVCAR-3 ovarian, -10.9% (active). The growth was -7.11% (active) in the test on HS 578T breast and -29.2% (active) in the test on NCI/ADR-RES ovarian.
